In PubChem BioAssay (NCI):
This is part of a sample that, as a whole, favours compounds with a hit. Of some 83,000 tested, about 20% had one in any assay.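 Percent growth is the endpoint: 0 to 100 indicates growth inhibition (40 means 60% inhibition), 0 means no net growth, and negative values indicate cell death.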 Values without a mark were called inactive. The source made the active and inactive calls.

tested on: LOX IMVI melanoma; assay: NCI-60 one-dose screen, 48 h (100 = growth as untreated, 0 = no growth, -100 = all killed); conditions: 10 µM
Procedure: Growth inhibition of the LOX IMVI human tumor cell line is measured as a screen for anti-cancer activity. Cells are grown in 96 well plates and exposed to the test compound for 48 hours. Compounds are tested at a single concentration, which is 10^-5 M for most compounds. The reported endpoint is percent growth (GI% or GIPRCNT), where numbers from 0 - 100% represent growth inhibition, and numbers from -100% - 0 represent cell death. For example, a value of 40 represents 60% growth inhibition. A value of 0 means no net growth occurred over the course of the experiment. A value of -40 indicates 40% of cells at the beginning of the experiment died by the end of the experiment. A value of -100 means all cells are dead at the end of the experiment.
NCI-60 Human Tumor Cell Lines Screen was performed using the standard one-dose NCI protocol, which is described in more detail at https://dtp.cancer.gov/discovery_development/nci-60/default.htm.
Compounds with GIPRCNT values below 10 were considered active. Activity score was based on GIPRCNT using the following formula: […]
Score is 0 for GIPRCNT values of 100 or above, 50 for GIPRCNT values of 0, and 100 for GIPRCNT values of -100.

Row | SMILES | growth
1 | O=C(c1ccc(O)cc1)C1[C@H](c2ccccc2Br)[C@@H](c2ccccc2)NC12C(=O)Nc1ccc(Br)cc12 (stereo not given in full) | 15.8%
2 | COc1ccc(C(=O)/C=C/c2cc(F)cc(C(F)(F)F)c2)cc1S(N)(=O)=O | -91.3% (active)
3 | Cc1cc(=O)oc2cc(OCCCCOc3ccc(/C=C/C(=O)Nc4ccc(F)c(Cl)c4)cc3)ccc12 | 97.6%
4 | Cc1ccc(S(=O)(=O)c2nc(-c3ccccc3)oc2S(=O)(=O)CC(=O)N2CCCC2)cc1 | -91.3% (active)
5 | CN1CCN(c2ccc(C(=O)/C=C/c3ccc(C#N)cc3)cc2)CC1 | 16.7%
6 | COc1ccc(C2N(c3ccc(Br)cc3)N=C(C(C)=O)N2[C@H]2[C@H](OC(C)=O)O[C@H](COC(C)=O)[C@@H](OC(C)=O)[C@@H]2OC(C)=O)cc1 (stereo not given in full) | 71.1%
7 | CCOC(=O)C1=C(N)N(c2ccc(Cl)cc2)C2=C(C(=O)CC(C)(C)C2)C1c1ccc(N2CCOCC2)cc1 (stereo not given) | 115%
8 | COc1ccc(-c2c(N)c(=O)n(C)c3ccccc23)cc1 | 45.9%
9 | Clc1ccc(/C=N/Nc2ncnc3sc4c(c23)CCN(Cc2ccccc2)C4)cc1 | -52.1% (active)
10 | Nc1cc(-c2cccc(C(=O)NCc3ccc4c(c3)OCO4)c2)ccn1 | 89.5%
11 | CCOP(=O)(OCC)O[C@H]1CCC(=O)[C@@H]2[C@H]1[C@H]1C[C@@H]3[C@@]4(C)CCCC(C)(C(=O)OC)[C@@H]4CC[C@@]23C=C1C(C)C (stereo not given in full) | 62.4%
12 | CSc1nc(-c2cccc(C)c2)c2cc(-c3ccccc3)n(C)c2n1 | 21.4%
13 | C/C(=N\NC(N)=S)c1ccc(Nc2nc(SC(C)C)nc(-c3ccccc3)c2C#N)cc1 | 29.8%
14 | Nc1n[nH]c2cccc(C#Cc3cccc(NC(=O)Nc4cc(C(F)(F)F)cc(C(F)(F)F)c4)c3)c12 | -100% (active)
15 | Nc1nc(Nc2ccccc2)nn1Cc1c(Cl)cccc1Cl | 16.3%
16 | CCOC(=O)c1c(CSc2ccccc2)n(C)c2cc(CN(C)C)c(O)c(CN(C)C)c12 | 22.2%
17 | COC(=O)CC1CC1C1Cc2c(nc(N(C)S(C)(=O)=O)nc2C(C)C)-c2ccc(F)cc21 (stereo not given) | 79.1%
18 | CN1CCN(c2ccc(Nc3nc(NCCNC(=O)c4ccc(C(F)(F)F)cc4)c4sccc4n3)cc2)CC1 | -93.9% (active)
19 | CC(=O)Nc1nc(-c2ccc(N3CCN(C)CC3)c(NS(=O)(=O)c3cccc4c(N(C)C)cccc34)c2)cs1 | -35.6% (active)
20 | O=C1CCC(N2Cc3c(NCc4ccc(-c5ccccc5)cc4)cccc3C2=O)C(=O)N1 (stereo not given) | 80.5%

Row | SMILES | growth
21 | O=C1Nc2cc(Cl)ccc2/C1=C/c1cccc(OCc2ccccc2)c1 | -82.6% (active)
22 | COC1=C[C@@]23CCC(=O)N2CCc2cc4c(cc2[C@H]3[C@H]1OC(=O)C(C)(C)O)OCO4 | 96.6%
23 | Cc1cc2c(c(O)c1Br)-c1ncoc1C(=O)[C@]1(C)CC[C@H](C(C)C)[C@H]21 | 35.6%
24 | CCCCSc1nc(Nc2ccc(/C(C)=N/NC(N)=S)cc2)c(C#N)c(-c2ccc(F)cc2)n1 | 6.74% (active)
25 | COc1ccsc1/C=N/NC(=O)c1[nH]c2ccc(Br)cc2c1-c1ccccc1 | -18% (active)
26 | Cc1cc(C)nc(/N=C(\N)Nc2ccc(S(=O)(=O)Nc3nc(C)cc(C)n3)cc2)n1 | 98.6%
27 | Cc1ccc(C(=O)Nc2ccc(-n3c(C)nc4c(cnn4-c4ccccc4)c3=O)cc2)cc1 | 67.2%
28 | CCOC(=O)C(Cc1ccccc1)N1C(=O)/C(=C/N2N=C(c3ccc(OC)cc3)CC2c2ccc3ccccc3c2)SC1=S (stereo not given) | -100% (active)
29 | COc1ccc(-c2nc(S(=O)(=O)c3ccc(C)cc3)c(S(=O)(=O)CC(=O)N(C)Cc3ccccc3)o2)cc1 | -91.1% (active)
30 | C/C(=C\CC/C=C(\C)CC/C=C(\C)CC[C@@H](O)C(C)(C)O)CC/C=C(\C)CC[C@@H](O)C(C)(C)O | 28.7%
31 | O=c1c2ccccc2nc(COc2ccccc2)n1/N=C/c1ccc(N2CCCC2)cc1 | 86.6%
32 | O=C1Nc2ccc(Cl)cc2/C1=C/c1cccc(OCc2ccccn2)c1 | -89.9% (active)
33 | Cc1ccc(-c2nc3ccc(C(=O)N=Nc4c(O)[nH]c5ccc(Cl)cc45)cc3[nH]2)cc1 | -100% (active)
34 | COc1ccc(-c2nc(S(=O)(=O)c3ccccc3)c(S(C)(=O)=O)o2)cc1 | -85.3% (active)
35 | O=C(CS(=O)(=O)c1oc(-c2ccc(Cl)cc2)nc1S(=O)(=O)c1ccccc1)N1CCCC1 | -100% (active)
36 | Cc1ccc(/C=C/C(=O)c2ccc(NC(=O)CSc3nnc(-c4c[nH]c5ccccc45)n3-c3ccccc3)cc2)cc1 | 78.4%
37 | CNCc1cccc2c1OCCCCCC[C@@](C)(O)CC1(CC1)S(=O)(=O)c1ccc(cc1)-c1cnc(N)c(n1)C(=O)N2 | -100% (active)
38 | Cc1noc2c(Cc3ccccc3)nn(CC(=O)N/N=C/c3ccc(Br)cc3)c(=O)c12 | 45.9%
39 | O=C1Nc2ccc(F)cc2/C1=C/c1cccc(OCc2ccccc2)c1 | -79.5% (active)
40 | C#Cc1ccc(S(=O)(=O)Nc2cccc(-c3csc(NC(C)=O)n3)c2)cc1 | 54.6%
